# The whole screen tested about 350,000 compounds, of which about 31,000 (8.9%) were called active. Not shown: some 15% with an inconclusive outcome. Calls follow the shape of the dose curve; as a rule, active = well fitted inhibition curve with a large enough effect; inconclusive = small, poorly fitted or top-dose-only effect; inactive = no such curve, though single readings can be large or run the other way. The entries come from a sample that favours actives as a whole. Some structures have more than one record in an assay (separate samples or runs), and their calls can disagree.
# Target: Histone-lysine N-methyltransferase EHMT2 (Homo sapiens) (UniProt Q96KQ7)
# Assay: qHTS Assay for Inhibitors of Histone Lysine Methyltransferase G9a; also: nearly all actives have a fitted effect of over 75% in size
# Conditions: G9a H3K9 monomethylation, AlphaScreen, 2 h; series mostly up to 59 µM; activity, negative = inhibition: at the top concentration
# How it was run: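 Readings reflect AlphaScreen signal from monomethyl-H3K9 antibody detection. HMT at 20 nM; substrate b-H3K9 500 nM; cofactor SAM 20 uM; 2 h RT reaction; compounds tested as titrations in qHTS with 15 min preincubation.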
# % is scaled to controls: 0 for no effect and ±100 for the full control effect; potency is read from the fitted curve at half-maximal effect.
# Chain of Histone-lysine N-methyltransferase EHMT2 (Homo sapiens) (Q96KQ7 913-1193 limits assumed): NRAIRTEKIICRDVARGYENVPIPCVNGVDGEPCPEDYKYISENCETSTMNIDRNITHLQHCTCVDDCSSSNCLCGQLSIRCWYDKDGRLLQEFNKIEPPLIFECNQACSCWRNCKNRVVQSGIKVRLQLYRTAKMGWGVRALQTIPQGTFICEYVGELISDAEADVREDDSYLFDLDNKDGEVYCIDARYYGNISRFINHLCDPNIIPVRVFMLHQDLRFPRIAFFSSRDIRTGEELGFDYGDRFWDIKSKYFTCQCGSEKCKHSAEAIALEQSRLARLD
Structure (SMILES),Potency,"activity, negative = inhibition"
O=C1COc2ccc(S(=O)(=O)NCCc3ccc(Cl)cc3)cc2N1,–,-10.7% [at 102 µM] (inactive)
CCOc1cc(/C=C(\C#N)C(=O)Nc2ccccc2C)ccc1OCc1cc(=O)n2nc(CC)sc2n1,–,-7.24% (inactive)
CCOc1cccc(-c2nn3c(-c4ccccn4)nnc3s2)c1,–,-13.9% (inactive)
O=C(NCC1CCCO1)c1cc2c([nH]c3ccccc32)c(-c2ccc(F)cc2)n1 (stereo not drawn),–,6.78% [at 12.7 µM] (inactive)
Cc1oc2ccc(O)c(CN3CCOCC3)c2c1C(=O)Nc1cccc(Cl)c1C,–,0.579% (inactive)
CCC(Sc1nnc(-c2ccc(OC)cc2)c(-c2ccc(OC)cc2)n1)C(=O)NC1CCCCC1 (stereo not drawn),–,6.11% (inactive)
Cc1nc2ccccc2c(=O)n1NC(=O)c1ccc(Cl)c([N+](=O)[O-])c1,–,-4.51% [at 2.33 µM] (inactive)
Cc1ccc(C(=O)Nc2ncccc2C)cc1S(=O)(=O)N1CCOCC1,–,22.2% [at 12.7 µM] (inactive)
CC(NC(=O)C(=O)Nc1nccs1)c1ccccc1 (stereo not drawn),50.1 µM (active),–
Cc1ccc(C2=CSC3=NS(=O)(=O)CCN23)cc1C,–,-0.694% (inactive)
CC1CCCC(NC(=O)CSc2nccn2C)C1C (stereo not drawn),15.8 µM (active),–
Cc1ccc(CC2C(=O)N(c3ccc(F)cc3)C(=O)C2C)cc1 (stereo not drawn),–,2.4% [at 0.501 µM] (inactive)
O=C(Cn1c(=O)n(-c2ccc(F)cc2)c(=O)c2sc3ccccc3c21)NC1CCCC1,–,-27.5% (inactive)
O=C(Cc1ccccc1)NC(=S)Nc1ccc(N2CCCCC2)cc1,7.94 µM (active),–
O=C(Nc1ncccc1O)c1ccc(S(=O)(=O)N2CCCC2)cc1,–,6.98% [at 12.7 µM] (inactive)
CN(C(=O)COC(=O)Cn1cnc2c1c(=O)n(C)c(=O)n2C)C1(C#N)CCCCC1,–,24% [at 12.7 µM] (inactive)
Cc1cccc(NC(=O)CSc2nnc(NC(=O)CN3CCOCC3)s2)c1,7.08 µM (active),–
CC(=O)Nc1ccc(S(=O)(=O)N2CCN(S(=O)(=O)c3cccs3)CC2)cc1,–,-24.6% [at 102 µM] (inactive)
COc1cc(Cl)ccc1OCc1cc(C(=O)N(C)CCc2c(C)n[nH]c2C)no1,39.8 µM (active),–
Cc1cccc(NC(=O)c2cccc(S(=O)(=O)N3CCCC3)c2)n1,–,-27.4% [at 102 µM] (inactive)
CCN1CCN(c2ccc(S(=O)(=O)N3CCCCC3)cc2NC(=O)Cc2c(Cl)cccc2Cl)CC1,–,40% [at 102 µM] (inactive)
CCOc1ccc(N(CC)C(=O)c2cc3c(=O)oc4ccccc4c3s2)cc1,–,10.3% (inactive)
Nn1c(SCC(=O)Nc2nccs2)nnc1-c1ccco1,28.2 µM (active),–

Structure (SMILES),Potency,"activity, negative = inhibition"
COc1ccc(-c2cc(C(=O)NC(Cc3c[nH]c4ccccc34)C(=O)O)c(C)o2)cc1OC (stereo not drawn),10 µM (active),–
CCOc1ccc(NC(=O)Cn2c(=O)n(CCCC(=O)NCc3ccc4c(c3)OCO4)c(=O)c3ccccc32)cc1,–,-29.8% (inactive)
CCOc1ccc(N(CC)S(=O)(=O)N2CCCC(C(=O)Nc3ccc(C(C)=O)cc3)C2)cc1 (stereo not drawn),–,-2.74% (inactive)
O=C(Nc1cc(C(F)(F)F)ccc1Cl)c1cc2nc(-c3ccc4c(c3)OCO4)cc(C(F)(F)F)n2n1,–,-1.62% (inactive)
O=S(=O)(O)c1nc2ccccc2n1Cc1ccc(Cl)cc1Cl,–,-19.1% (inactive)
COc1ccccc1CN1CCC(CNC(=O)c2cnn(-c3cccc(Cl)c3)c2C2CCN(C(=O)OC(C)(C)C)CC2)CC1,–,-23.9% (inactive)
O=C(Nc1ccc(-c2csc(Nc3cccc(C(F)(F)F)c3)n2)cc1)c1cccc(C(F)(F)F)c1,–,-6.74% [at 12.7 µM] (inactive)
CCc1noc(C)c1C(=O)Oc1ccc(N(C)S(=O)(=O)c2ccc(C)c(C)c2)cc1,–,15.4% [at 12.7 µM] (inactive)
COc1cccc(N=C2SC(C(=O)Nc3cccc(Cl)c3)CC(=O)N2C)c1 (stereo not drawn),–,12.3% (inactive)
O=C(OCC(=O)N1CCN(C(=O)c2ccco2)CC1)c1ccc(Cl)c(Cl)c1,–,16.1% [at 12.7 µM] (inactive)
COC(=O)c1ccc(C2CC(=O)Nc3cc(OC)c(OC)cc32)cc1 (stereo not drawn),–,14.9% (inactive)
COc1cc(-c2noc(-c3ccc(N4CCCC4)c([N+](=O)[O-])c3)n2)cc(OC)c1OC,–,-34% (inactive)
COc1ccc(/C=C2\SC(=O)N(CCC(=O)NCCCn3ccnc3)C2=O)cc1,–,8.95% [at 102 µM] (inactive)
Cc1ccc(OCC(=O)Nc2ccc(S(=O)(=O)Nc3ccccn3)cc2)cc1,–,-2.38% [at 102 µM] (inactive)
Cc1ccc(C(=O)NCCc2nnc(SCC(=O)Nc3cccc(C(=O)O)c3)n2C)cc1,–,10.2% [at 0.501 µM] (inactive)
CCCCn1c(CNC(=O)C23CC4CC(CC(C4)C2)C3)nnc1SCC(=O)Nc1ccc(C)cc1,–,-10.5% (inactive)
Cc1ccc(S(=O)(=O)c2cn(Cc3ccccc3)c3cc(N4CCCC4)c(F)cc3c2=O)c(C)c1,–,-8.52% (inactive)
CCCCc1nn2c(=O)cc(COC(=O)c3ccc(NC(=O)c4ccccc4C)cc3)nc2s1,–,5.46% (inactive)
COC(=O)c1cc(NC(=O)c2cccnc2)ccc1N1CCOCC1,–,-2.27% [at 0.501 µM] (inactive)
O=C(CSc1ccc(-c2ccc(F)cc2)nn1)Nc1ccc2c(c1)OCCO2,–,-8.82% [at 102 µM] (inactive)
CCc1cnc2c(c1SCC(=O)c1ccccc1)c(=O)n(C)c(=O)n2C,–,-0.675% (inactive)
Nn1c(SCC(=O)NC(=O)NC2CCCC2)nnc1-c1ccccc1F,–,17.4% [at 102 µM] (inactive)
Cc1cccc(C)c1-n1ncc(C(=O)NCCCN2CCCCC2)c1C1CCN(C(=O)OC(C)(C)C)CC1,–,-25% (inactive)

Structure (SMILES),Potency,"activity, negative = inhibition"
COc1ccc(C(=O)CSc2nnc(COc3ccccc3)n2Cc2ccco2)cc1,50.1 µM (active),–
Cc1ccc(C)c(Nc2nnc(-c3ccc(C)c(S(=O)(=O)N4CCCCC4)c3)c3ccccc23)c1,–,-34.2% (inactive)
CC(C)(C)c1nc(NCC2CCCO2)c2nnn(Cc3ccccc3)c2n1 (stereo not drawn),–,3.94% [at 102 µM] (inactive)
N#CCCN1CCN(S(=O)(=O)c2ccc(S(=O)(=O)N3CCCC3)cc2)CC1,–,1.44% (inactive)
CCN(CC(=O)Nc1cccc(S(N)(=O)=O)c1)Cc1nc2ccccc2c(=O)[nH]1,–,-46.9% [at 102 µM] (inactive)
CC(=O)CC[C@@H](C)O[C@@H]1OC(C)[C@H](O)CC1O (stereo partly drawn),–,14.8% [at 2.33 µM] (inactive)
COc1ccc(CCNc2nc(-c3ccc(Cl)cc3)cc(C(F)(F)F)n2)cc1OC,–,30.5% (inactive)
c1ccc(CN2CCC(N=C3NN=C(c4ccc5c(c4)OCCO5)CS3)CC2)cc1,–,-3.44% [at 12.7 µM] (inactive)
CCOc1ccc2c(c1)c(=O)c(S(=O)(=O)c1ccc(C)cc1)cn2CC,–,6.41% [at 102 µM] (inactive)
CCN1C(=O)[C@@H]2[C@@H](c3ccc(-c4ccc(OC)cc4)c(OC)c3)N3CCC[C@@]3(C(=O)OC)[C@@H]2C1=O,–,-8.12% [at 2.33 µM] (inactive)
CC(C)(C)c1ccc(Oc2ccc(N)cc2)cc1,50.1 µM (active),–
CCN(C(=O)CSc1ncn[nH]1)c1cccc2ccccc12,22.4 µM (active),–
CCOC(=O)C1=C(c2ccccc2)NC(=S)NC1c1ccc(Cl)cc1 (stereo not drawn),–,-11.4% [at 12.7 µM] (inactive)
Cc1ccc(S(=O)(=O)NCCNC(C)c2ccc(Br)cc2)cc1 (stereo not drawn),–,-1.1% [at 12.7 µM] (inactive)
CN(C)c1ccc(NC(=O)CSc2n[nH]c(-c3ccco3)n2)cc1,44.7 µM (active),–
CN1CCN(C(CNC(=O)c2ccccc2F)c2ccc3c(c2)OCO3)CC1 (stereo not drawn),–,-31.5% (inactive)
CNS(=O)(=O)c1cccc(C(=O)OCCCC(=O)c2ccccc2)c1,–,-6.99% [at 12.7 µM] (inactive)
O=C(CSc1nc2nccnc2c(=O)n1CCc1c[nH]c2ccccc12)Nc1ccccc1F,–,-1.63% (inactive)
Cc1cc(SCc2c(F)cccc2Cl)nc(=O)[nH]1,–,-5.25% [at 0.501 µM] (inactive)
Cc1ccc2nc(-c3ccc(C)c(NC(=O)Cc4ccccc4)c3)oc2c1,–,9.96% (inactive)
COc1ccccc1/C=C/C(=O)OCC(=O)NC1CCCCCC1,–,25.2% [at 2.33 µM] (inactive)
Clc1ccc(CSc2nnc(/C=C/c3ccccc3)o2)c(Cl)c1,–,19.9% (inactive)
O=C(OCC(=O)c1c[nH]c2ccccc12)c1cccc(O)c1,–,-89.6% [at 102 µM] (inactive)

Structure (SMILES),Potency,"activity, negative = inhibition"
O=c1oc2ccc(C#CC3(O)CCCCC3)cc2cc1-n1cc(-c2ccsc2)nn1,–,-0.586% [at 0.501 µM] (inactive)
CC(C)[C@@H]1COC(c2cccc(C3=N[C@H](C(C)C)CO3)c2)=N1,–,55% [at 102 µM] (inactive)
CN(CCc1ccccn1)C(=O)c1ccc(OC2CCN(Cc3ccccn3)CC2)cc1,–,24.7% [at 0.501 µM] (inactive)
CC1=C/C(=N\OS(=O)(=O)c2ccccc2)C=CC1=O,2.51 µM (active),–
CC(=O)c1cccc(NC(=S)N2CCCC2)c1,–,9.21% [at 102 µM] (inactive)
Cc1ccc(Cn2c(=O)n(-c3ccc(C)cc3)c(=O)c3c2c2cc(C)ccc2n3C)cc1,–,-5.57% (inactive)
CNC(=S)N/N=C/c1cn(Cc2ccc(C)cc2)c2ccccc12,44.7 µM (active),–
COc1ccccc1OCC(=O)OCc1cc(-c2ccco2)on1,–,3.66% [at 12.7 µM] (inactive)
CCN1C(=O)C(=O)N(CC(=O)Nc2cc(C)ccc2C)C1=O,–,1.01% [at 2.33 µM] (inactive)
CCOC(=O)c1ccc(N2C(=O)c3n[nH]c(-c4ccco4)c3C2c2ccc(O)cc2)cc1 (stereo not drawn),17.8 µM (active),–
CCCn1c(=O)c2[nH]c(-c3ccc(OCC(=O)NCCN)cc3)nc2n(CCC)c1=O,14.1 µM (active),32.3% [at 12.7 µM] (inactive)
Cc1nnc(Sc2nc3c(c(=O)[nH]c(=O)n3C)n2Cc2ccccc2)s1,–,17.7% [at 12.7 µM] (inactive)
O=C(NC(=S)Nc1ccc2oc(=O)ccc2c1)c1ccc(-c2cccc(Cl)c2Cl)o1,10 µM (active),–
CN(CC(=O)Nc1ccc(Cl)c(C(F)(F)F)c1)C(=O)CCC(=O)c1ccccc1,–,7.96% (inactive)
O=C(NC1CCCCC1)N1CCc2[nH]c3ccccc3c2C1,–,-17% (inactive)
CCS(=O)(=O)Nc1ccc(C2=NN(S(=O)(=O)c3ccc(F)cc3)C(c3ccco3)C2)cc1 (stereo not drawn),79.4 µM (active),–
CCN(CC(=O)NCc1ccc(Cl)cc1)C(=O)CSc1ccccc1,–,-1.68% [at 12.7 µM] (inactive)
CSc1nc(Nc2ccc(F)cc2)cc(-c2ccccc2)n1,–,18.2% (inactive)
O=C(Cc1ccccc1)Nc1sc2c(c1C(=O)Nc1ccc(Br)cc1)CCC2,–,11.7% (inactive)
Cc1cc(C)c2oc(C(=O)Nc3c(C(=O)Nc4ccccc4)oc4ccccc34)cc(=O)c2c1,–,-28.2% (inactive)
COc1ccc(-c2nn3c(=O)cc(CN4CCN(C(=O)c5ccc(OC)c(OC)c5)CC4)nc3s2)cc1,–,12.8% (inactive)
Cc1oc2cc(Br)c(O)c(Br)c2c1C(=O)c1ccccc1,44.7 µM (active),–
Cc1cccc(N=C2NC(=O)/C(=C/c3cn(C)c4ccccc34)S2)c1,79.4 µM (active),–
